In one test the test system is C33A. Kind of test: Primary qHTS to identify gynecologic anti-cancer compounds using libraries of approved drugs and bioactive compounds (AID 1345084). Note: nearly all actives have a fitted effect of over 55% in size. Particulars: Gynecologic cancer cell panel viability, ATPlite luminescence, 48 h; series mostly up to 57.5 µM. In a few lines: (§1)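 48 h compound exposure at 37 C, 5% CO2; five-point qHTS. ATPlite luminescence readout of cell ATP.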
On the technique in general: qHTS replaces the single test concentration by a dilution series.

The next test relates to CAOV3. The test is described as above. Particulars: Gynecologic cancer cell panel viability, ATPlite luminescence, 48 h; series mostly up to 57.5 µM. In a few lines:
as §1
Background: ATP-based viability assays read luminescence as a measure of living cells.

In another test the test system is CASKI. The test is described as above. To be noted: Gynecologic cancer cell panel viability, ATPlite luminescence, 48 h; series mostly up to 57.5 µM. In a few lines:
as §1

A further test deals with Es-2. Described as above. To be noted: Gynecologic cancer cell panel viability, ATPlite luminescence, 48 h; series mostly up to 57.5 µM. In a few lines: as §1
Another test has as its system HeLa. The test is described as above. To be noted: Gynecologic cancer cell panel viability, ATPlite luminescence, 48 h; series mostly up to 57.5 µM. The method, boiled down:
as §1

For a further test, the system named is Hek293T. The description is as above. Particulars: Gynecologic cancer cell panel viability, ATPlite luminescence, 48 h, control line for the selectivity index; series mostly up to 57.5 µM. The method, boiled down:
as §1

Another test has as its system JEG-3. The description is as above. Particulars: Gynecologic cancer cell panel viability, ATPlite luminescence, 48 h; series mostly up to 57.5 µM. The method, boiled down:
as §1

For another test, the system named is OV90. The test is described as above. Particulars: Gynecologic cancer cell panel viability, ATPlite luminescence, 48 h; series mostly up to 57.5 µM. In a few lines: as §1
For a further test, the system named is PA-1. The test is described as above. To be noted: Gynecologic cancer cell panel viability, ATPlite luminescence, 48 h; series mostly up to 57.5 µM. In a few lines:
as §1

A further test relates to SKOV3. The description is as above. Particulars: Gynecologic cancer cell panel viability, ATPlite luminescence, 48 h; series mostly up to 57.5 µM. The method, boiled down: as §1
The next test has as its system Tov-21-G. The description is as above. To be noted: Gynecologic cancer cell panel viability, ATPlite luminescence, 48 h; series mostly up to 57.5 µM. The method, boiled down:
as §1

The next test relates to Tov112D. Described as above. Particulars: Gynecologic cancer cell panel viability, ATPlite luminescence, 48 h; series mostly up to 57.5 µM. The method, boiled down:
as §1

The nature of test [1]: qHTS assay to identify inhibitors of the type 1 interferon - major histocompatibility complex class I in skeletal muscle: Counter screen cell viability and HiBit confirmation (AID 1347412). For all read-outs here: nearly all actives have a fitted effect of over 60% in size. Particulars: iHSKM muscle cells + IFN-b, HiBiT or CellTiter-Glo, 24 h; for Potency: HiBiT. In a few lines:
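Myoblasts (C25cl48, HLA-B HiBiT) seeded in medium without dexamethasone, IFN-b 4 ng/ml added except unstimulated columns; 1 hr later compounds pinned (12-pt 1:3, top 46 uM final). Incubated 24 hrs, lysed 10 min, luminescence measured.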

The nature of test [2]: Drug repurposing screens with cells derived from glioblastoma tumor samples (AID 1345199). Note: nearly all actives have a fitted effect of over 40% in size. To be noted: GBM patient neurospheres viability, ATP luminescence, 48 h. The method, boiled down: (§2)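 Primary testing used CD133+ neurospheres from four GBM patients, seven concentrations, 48 h exposure and ATP-based viability; confirmation added three slower-growing patient lines.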
In the next test the test system is astro. The test is described as above. To be noted: viability, ATP luminescence, 48 h; series mostly up to 45.9 µM. In a few lines:
as §2

Results filed as inconclusive are left out. Unmarked numbers belong to inactive results. Activity calls are given as the source filed them. Calls come from the whole dose curve; as a rule, active = well fitted curve in the direction sought with a large enough effect; inconclusive = small, poorly fitted or top-dose-only effect, or another doubt; inactive = no such curve, though single readings can be large; an effect the other way counts as inactive or inconclusive.
% is set by controls: 0 for no effect and ±100 for the full control effect; potency is the fitted concentration of half-maximal effect.

`CC(/C=C/C(=O)NO)=C\[C@@H](C)C(=O)c1ccc(N(C)C)cc1`: the Potency with C33A was 3.55 µM (active); with CAOV3, 4.47 µM (active); with CASKI, 1.58 µM (active); in the test with Es-2, 5.62 µM (active); in the test with HeLa it was 3.55 µM (active); in the test with Hek293T, 3.16 µM (active). The Potency is 1.41 µM (active) in the test with JEG-3; 2.24 µM (active) in the test with OV90; 1 µM (active) in the test with PA-1; 1.58 µM (active) with SKOV3; 3.55 µM (active) with Tov-21-G; 1.78 µM (active) in the test with Tov112D. Also, in [1], the Potency was 1.76 µM (active). In addition, the activity change, negative = inhibition in test [1] (Viability, at 45.9 µM (top of the series)) is -7.11%.
As for `C=C1C(=O)OC2/C=C(\CO)CC/C=C(\C=O)C(OC)C(OC(=O)C(C)CC)C12` (configuration not stated), the Potency entry in the test with C33A, in the test with CAOV3, with CASKI, with Es-2, with HeLa and in the test with Hek293T was “inactive” throughout. In addition, the Potency entry in the test with JEG-3, in the test with OV90, in the test on PA-1, in the test on SKOV3 and with Tov112D was “inactive” each time.
With `C=C1C(=O)OC2C=C(C)CC/C=C(\CO)CC(O)C12` (configuration not stated), the Potency result in the test with C33A, with CAOV3, in the test on CASKI, in the test on Es-2, in the test with HeLa and with Hek293T was “inactive” throughout. Moreover, the Potency entry with JEG-3, in the test with OV90, in the test with PA-1, in the test with SKOV3, in the test on Tov-21-G and with Tov112D was “inactive” throughout.
As to `O=[N+]([O-])c1cn2c(n1)OC[C@@H](OCc1ccc(-c3ccc(OC(F)(F)F)cc3)nc1)C2`, the Potency result in the test with C33A, in the test with CAOV3, in the test with CASKI, in the test on Es-2, in the test on HeLa and in the test with Hek293T was “inactive” in each case. For the same compound, the Potency entry with JEG-3, in the test with OV90, with PA-1, with SKOV3, with Tov-21-G and in the test on Tov112D was “inactive” throughout.
In the case of `COc1cc(C2OC(c3ccc(OC)c(OC)c3)C(C)C2C)ccc1O` (configuration not stated), the Potency entry in the test with C33A, with CAOV3, in the test on CASKI, in the test with Es-2, with HeLa and in the test with Hek293T was “inactive” in each case. Also, the Potency result in the test with JEG-3, with OV90, with PA-1, with SKOV3, in the test with Tov-21-G and in the test on Tov112D was “inactive” each time.
On to `C#CCCCn1cc(-c2cccc3c2N[C@H](C)CC(=O)N3)cn1`, for which the Potency result in the test with C33A, in the test with CAOV3, in the test on CASKI, in the test on Es-2, with Hek293T and in the test with JEG-3 was “inactive” each time. Moreover, the Potency result in the test on OV90, in the test on SKOV3, in the test on Tov-21-G and with Tov112D was “inactive” each time. In addition, the Potency with HeLa was 0.891 µM (active); with PA-1, 7.08 µM (active).
With `CC[C@H](C)/C=C(C)/C=C/C1=CC2=CC(=O)[C@]3(C)OC(=O)[C@@H](C(C)=O)[C@@H]3C2=CO1`, the Potency entry with C33A, in the test on CAOV3, with CASKI, with Es-2, in the test on HeLa and in the test on Hek293T was “inactive” in each case. Moreover, the Potency result in the test with JEG-3, in the test with OV90, with PA-1, in the test on SKOV3 and in the test with Tov112D was “inactive” throughout.
Regarding `COc1ccnc(CS(=O)c2nc3cc(OC(F)F)ccc3[nH]2)c1OC` (configuration not stated), the Potency result with C33A, with CAOV3, in the test on CASKI, in the test with Es-2, in the test with HeLa and in the test on Hek293T was “inactive” in each case. Also, the Potency result in the test with JEG-3, in the test with OV90, with PA-1, with SKOV3, in the test with Tov-21-G and in the test with Tov112D was “inactive” each time. Also, the Potency result in the test on astro was “inactive”. In addition, the activity, negative = cell killing in [2] (at 45.9 µM (top of the series), tumour line B) was -14.8%; in [2] (at 45.9 µM (top of the series), tumour line D), -24.9%; in test [2] (at 46.1 µM (top of the series), tumour line C), -12.9%. For the same compound, in [2] (tumour line A), the Potency is 28.2 µM (active).
Regarding `C=C1C(=O)OC2CC(C)C(CCC(C)=O)=CCC12` (configuration not stated), the Potency entry in the test with C33A, in the test with CAOV3, in the test on CASKI, in the test with Es-2, with HeLa and in the test with Hek293T was “inactive” throughout. Besides, the Potency result in the test on JEG-3, in the test on OV90, in the test on PA-1, with SKOV3 and in the test on Tov112D was “inactive” throughout.
On to `CN(C)C(=O)C(=O)c1cn(C)c2cc(Cl)c(C(=O)N3CCC(Cc4ccc(F)cc4)CC3)cc12`, for which the Potency result with C33A, in the test on CAOV3, with CASKI, in the test with Es-2, in the test with HeLa and with Hek293T was “inactive” each time. Also, the Potency result in the test with JEG-3, in the test on OV90, in the test with PA-1, in the test on SKOV3, with Tov-21-G and with Tov112D was “inactive” throughout.
On to `CCC(C)CNCC(=O)N1CCC2SC=CC2C1COc1cccc(C)c1` (configuration not stated), for which the Potency entry with C33A, in the test on CAOV3, in the test with CASKI, in the test with Es-2, with HeLa and in the test on Hek293T was “inactive” each time. The Potency result with JEG-3, in the test on OV90, in the test with PA-1, with SKOV3, in the test on Tov-21-G and in the test on Tov112D was “inactive” in each case.
With `CC(C)(C)C1CCN(C(=O)n2ncc(C(O)(c3ccccc3)c3ccccc3)n2)CC1`, the Potency result in the test on C33A, in the test on CAOV3, in the test with CASKI, in the test with Es-2, in the test with HeLa and in the test with Hek293T was “inactive” each time. Besides, the Potency result with JEG-3, in the test on OV90, with PA-1, in the test on SKOV3, in the test on Tov-21-G and in the test with Tov112D was “inactive” throughout.
For the compound `C1=C/COCc2cc(ccc2OCCN2CCCC2)Nc2nccc(n2)-c2cccc(c2)COC/1`, the Potency in the test with C33A was 11.2 µM (active); with CAOV3, 11.2 µM (active); with CASKI, 3.55 µM (active); in the test on Es-2 it was 14.1 µM (active); in the test on HeLa it was 3.98 µM (active); in the test on Hek293T it was 7.94 µM (active). The Potency was 11.2 µM (active) with JEG-3; 17.8 µM (active) in the test on OV90; 2.82 µM (active) in the test on PA-1; 8.91 µM (active) with SKOV3; 10 µM (active) in the test with Tov-21-G; 11.2 µM (active) in the test on Tov112D. Besides, in test [1], the Potency was 3.52 µM (active).
Take `COC(=O)C[C@H]1C(C)(C)[C@H](OC(=O)c2ccccc2)C2CC3=C4CC(=O)O[C@@H](c5ccoc5)[C@]4(C)CCC3[C@@]1(C)C2=O` (some centres not stated): the Potency result with C33A, in the test with CAOV3, with CASKI, in the test on Es-2, in the test with HeLa and in the test on Hek293T was “inactive” in each case. Further, the Potency result in the test with JEG-3, in the test on OV90, in the test with PA-1, in the test on SKOV3, in the test with Tov-21-G and in the test with Tov112D was “inactive” throughout.
Turning to `COc1c(F)cccc1C(=O)N1C[C@@H](C)CC[C@H]1CNc1ccc(Br)cn1`, the Potency result in the test on C33A, with CAOV3, with CASKI, in the test on Es-2, in the test on HeLa and with Hek293T was “inactive” throughout. In addition, the Potency result in the test with JEG-3, in the test on OV90, in the test with PA-1, in the test with SKOV3, in the test on Tov-21-G and in the test with Tov112D was “inactive” in each case.
In the case of `Cc1ccc(CNc2ncnc3ccc(-c4ccc(CO)o4)cc23)o1`, the Potency result in the test on C33A, in the test on CAOV3, in the test on CASKI, in the test with Es-2, with HeLa and with Hek293T was “inactive” each time. Moreover, the Potency result in the test on JEG-3, in the test with OV90, with PA-1, in the test on SKOV3, in the test on Tov-21-G and in the test on Tov112D was “inactive” in each case.

The values above are taken from PubChem BioAssay (NCATS).
